Source: article PMC7862700, “An all-to-all approach to the identification of sequence-specific readers for epigenetic DNA modifications on cytosine”

What was measured:
Assay in all cases: DAPPL (digital affinity profiling via proximity ligation, sequencing); 10 mM Tris-HCl pH 7.5, 50 mM NaCl, 1 mM DTT, 4% glycerol, room temperature, 30 min; GST-TFs on glutathione beads, 16-mer random dsDNA library, 0.1% formaldehyde crosslink after washing; high values mean tight binding
Settings in all cases: protein: recombinant; tags: N-terminal GST; dsDNA, one strand shown
FLI1 = target: T1, FLI1 (Homo sapiens, UniProt Q01543 1-452)
T1 sequence: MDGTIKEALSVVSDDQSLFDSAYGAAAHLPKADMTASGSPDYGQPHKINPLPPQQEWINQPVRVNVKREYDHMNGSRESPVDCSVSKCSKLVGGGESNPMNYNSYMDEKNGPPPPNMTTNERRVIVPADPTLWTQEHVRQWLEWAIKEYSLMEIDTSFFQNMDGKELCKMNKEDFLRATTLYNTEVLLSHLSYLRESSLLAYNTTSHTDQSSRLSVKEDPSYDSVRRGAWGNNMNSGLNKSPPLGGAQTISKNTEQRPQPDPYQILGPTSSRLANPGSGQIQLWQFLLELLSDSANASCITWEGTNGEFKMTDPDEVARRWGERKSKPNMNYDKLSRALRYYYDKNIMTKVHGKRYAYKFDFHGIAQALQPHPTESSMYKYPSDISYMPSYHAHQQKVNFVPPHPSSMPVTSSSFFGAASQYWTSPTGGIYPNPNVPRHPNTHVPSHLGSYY
Method in brief: (§1)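 Pools were built from human transcription factors expressed in yeast as GST fusions, captured on glutathione beads and DNA-barcoded, along with a tag-only sample. Incubation with 200 nmole of a 16-mer random double-stranded DNA library lasted 30 min at room temperature in Tris/NaCl/DTT/glycerol buffer, and was followed by washing, 0.1% formaldehyde crosslinking, proximity ligation, PCR amplification and Illumina NextSeq500 sequencing. Binding signal is the quotient of each hexamer's read frequency for a factor and its frequency for the tag-only sample.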

ELK1 = target: T2, ELK1 (Homo sapiens, UniProt P19419 1-428)
T2 sequence: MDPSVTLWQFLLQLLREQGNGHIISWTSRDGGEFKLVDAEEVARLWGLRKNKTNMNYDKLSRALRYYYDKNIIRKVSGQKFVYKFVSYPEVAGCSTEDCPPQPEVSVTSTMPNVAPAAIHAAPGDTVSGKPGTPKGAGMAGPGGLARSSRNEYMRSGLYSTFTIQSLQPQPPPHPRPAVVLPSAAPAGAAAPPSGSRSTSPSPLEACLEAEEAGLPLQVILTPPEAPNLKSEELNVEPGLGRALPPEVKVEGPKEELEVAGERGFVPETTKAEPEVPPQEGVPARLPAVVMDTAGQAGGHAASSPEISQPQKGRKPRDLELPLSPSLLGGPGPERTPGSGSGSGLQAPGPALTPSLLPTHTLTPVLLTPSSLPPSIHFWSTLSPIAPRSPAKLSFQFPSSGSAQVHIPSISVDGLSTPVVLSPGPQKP
Method in brief: as §1

GABPA = target: T3, GABPA (Homo sapiens, UniProt Q06546 1-454)
T3 sequence: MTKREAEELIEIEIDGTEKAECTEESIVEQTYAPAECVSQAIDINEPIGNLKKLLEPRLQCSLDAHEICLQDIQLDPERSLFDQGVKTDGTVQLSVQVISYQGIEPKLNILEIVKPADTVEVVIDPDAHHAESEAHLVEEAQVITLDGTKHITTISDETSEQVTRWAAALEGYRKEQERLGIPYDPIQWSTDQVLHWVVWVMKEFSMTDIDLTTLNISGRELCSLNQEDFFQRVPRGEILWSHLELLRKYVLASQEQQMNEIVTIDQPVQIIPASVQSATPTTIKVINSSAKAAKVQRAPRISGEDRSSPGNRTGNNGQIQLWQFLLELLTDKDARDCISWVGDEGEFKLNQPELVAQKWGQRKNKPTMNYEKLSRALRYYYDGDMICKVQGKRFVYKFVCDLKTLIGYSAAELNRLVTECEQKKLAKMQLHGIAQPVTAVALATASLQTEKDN
Method in brief: as §1

ERG = target: T4, ERG (Homo sapiens, UniProt P11308 1-479)
T4 sequence: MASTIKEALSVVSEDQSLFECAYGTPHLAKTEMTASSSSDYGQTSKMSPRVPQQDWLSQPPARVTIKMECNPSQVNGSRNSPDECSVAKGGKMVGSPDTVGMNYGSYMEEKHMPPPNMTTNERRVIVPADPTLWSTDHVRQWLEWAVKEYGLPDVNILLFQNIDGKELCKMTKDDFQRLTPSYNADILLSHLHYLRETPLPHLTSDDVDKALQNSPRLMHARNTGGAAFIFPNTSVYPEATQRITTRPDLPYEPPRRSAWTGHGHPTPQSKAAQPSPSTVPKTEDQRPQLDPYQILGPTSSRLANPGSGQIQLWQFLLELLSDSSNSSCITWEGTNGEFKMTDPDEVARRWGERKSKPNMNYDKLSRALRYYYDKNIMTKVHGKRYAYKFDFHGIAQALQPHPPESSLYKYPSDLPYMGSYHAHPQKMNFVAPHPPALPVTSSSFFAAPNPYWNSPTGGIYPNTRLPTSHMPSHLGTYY
Method in brief: as §1

ELF1 = ELF1 (Homo sapiens, UniProt P32519 1-619)
ELF1, sequence (P32519 whole entry): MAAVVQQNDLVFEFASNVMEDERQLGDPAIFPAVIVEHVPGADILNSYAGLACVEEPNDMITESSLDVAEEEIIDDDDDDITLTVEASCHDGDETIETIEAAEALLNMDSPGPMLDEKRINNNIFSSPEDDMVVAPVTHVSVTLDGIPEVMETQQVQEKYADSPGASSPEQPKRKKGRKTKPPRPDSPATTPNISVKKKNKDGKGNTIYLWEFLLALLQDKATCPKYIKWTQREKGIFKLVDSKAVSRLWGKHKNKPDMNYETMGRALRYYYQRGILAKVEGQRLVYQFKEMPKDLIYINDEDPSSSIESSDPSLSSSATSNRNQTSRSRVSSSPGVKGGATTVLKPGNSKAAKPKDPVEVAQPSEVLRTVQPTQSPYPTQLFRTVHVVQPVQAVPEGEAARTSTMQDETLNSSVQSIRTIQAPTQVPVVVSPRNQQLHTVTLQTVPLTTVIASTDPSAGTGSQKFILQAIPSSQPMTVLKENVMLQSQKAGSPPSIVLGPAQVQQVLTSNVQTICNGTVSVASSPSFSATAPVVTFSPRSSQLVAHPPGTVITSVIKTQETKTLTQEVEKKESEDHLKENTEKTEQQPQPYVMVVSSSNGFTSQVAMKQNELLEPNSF
Method in brief: as §1

EHF = target: T5, EHF (Homo sapiens, UniProt Q9NZC4 1-300)
T5 sequence: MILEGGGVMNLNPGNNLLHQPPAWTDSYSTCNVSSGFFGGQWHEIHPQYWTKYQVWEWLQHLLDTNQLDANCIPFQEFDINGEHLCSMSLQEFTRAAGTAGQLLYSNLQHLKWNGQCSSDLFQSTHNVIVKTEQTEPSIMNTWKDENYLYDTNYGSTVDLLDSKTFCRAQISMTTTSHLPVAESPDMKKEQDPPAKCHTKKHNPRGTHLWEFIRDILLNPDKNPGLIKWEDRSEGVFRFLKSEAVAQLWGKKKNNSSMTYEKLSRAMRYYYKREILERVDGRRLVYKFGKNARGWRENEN
Method in brief: as §1

SPI1 = SPI1 (Homo sapiens, UniProt P17947 1-270)
Method in brief: as §1

SPIB = SPIB (Homo sapiens, UniProt Q01892 1-262)
SPIB, sequence (Q01892 whole entry): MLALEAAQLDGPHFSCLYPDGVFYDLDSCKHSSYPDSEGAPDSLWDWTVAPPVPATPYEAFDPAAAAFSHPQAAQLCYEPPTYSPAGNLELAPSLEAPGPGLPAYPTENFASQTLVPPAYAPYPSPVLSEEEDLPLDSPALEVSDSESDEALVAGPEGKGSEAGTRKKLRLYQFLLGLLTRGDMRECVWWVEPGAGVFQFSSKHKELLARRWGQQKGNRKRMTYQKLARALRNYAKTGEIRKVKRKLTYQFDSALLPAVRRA
Method in brief: as §1

ELK3 = target: T6, ELK3 (Homo sapiens, UniProt P41970 1-407)
T6 sequence: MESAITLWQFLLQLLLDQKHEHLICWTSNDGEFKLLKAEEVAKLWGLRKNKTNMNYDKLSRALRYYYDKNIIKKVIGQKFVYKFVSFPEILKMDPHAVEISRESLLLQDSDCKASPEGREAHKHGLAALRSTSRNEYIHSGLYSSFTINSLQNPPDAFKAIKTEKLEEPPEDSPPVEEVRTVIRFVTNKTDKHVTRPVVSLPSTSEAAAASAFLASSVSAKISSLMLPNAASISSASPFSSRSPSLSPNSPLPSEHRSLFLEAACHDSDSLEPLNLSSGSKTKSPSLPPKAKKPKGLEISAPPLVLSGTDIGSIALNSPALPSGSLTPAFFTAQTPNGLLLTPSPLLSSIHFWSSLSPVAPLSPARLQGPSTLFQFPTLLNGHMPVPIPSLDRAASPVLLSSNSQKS
Method in brief: as §1

Sequence	binding signal (FLI1)	binding signal (ELK1)	binding signal (GABPA)	binding signal (ERG)	binding signal (ELF1)	binding signal (EHF)	binding signal (SPI1)	binding signal (SPIB)	binding signal (ELK3)
AATAAA	1.2 fold enrichment (6-mer frequency, TF over GST control)	1.2 fold enrichment (6-mer frequency, TF over GST control)	1.27 fold enrichment (6-mer frequency, TF over GST control)	1.21 fold enrichment (6-mer frequency, TF over GST control)	1.27 fold enrichment (6-mer frequency, TF over GST control)	1.25 fold enrichment (6-mer frequency, TF over GST control)	1.32 fold enrichment (6-mer frequency, TF over GST control)	1.26 fold enrichment (6-mer frequency, TF over GST control)	1.27 fold enrichment (6-mer frequency, TF over GST control)
TAACCC	1.31 fold enrichment (6-mer frequency, TF over GST control)	1.4 fold enrichment (6-mer frequency, TF over GST control)	1.25 fold enrichment (6-mer frequency, TF over GST control)	1.23 fold enrichment (6-mer frequency, TF over GST control)	1.28 fold enrichment (6-mer frequency, TF over GST control)	1.25 fold enrichment (6-mer frequency, TF over GST control)	1.18 fold enrichment (6-mer frequency, TF over GST control)	1.21 fold enrichment (6-mer frequency, TF over GST control)	1.38 fold enrichment (6-mer frequency, TF over GST control)
TATTAT	1.3 fold enrichment (6-mer frequency, TF over GST control)	1.27 fold enrichment (6-mer frequency, TF over GST control)	1.21 fold enrichment (6-mer frequency, TF over GST control)	1.25 fold enrichment (6-mer frequency, TF over GST control)	1.25 fold enrichment (6-mer frequency, TF over GST control)	1.25 fold enrichment (6-mer frequency, TF over GST control)	1.2 fold enrichment (6-mer frequency, TF over GST control)	1.24 fold enrichment (6-mer frequency, TF over GST control)	1.12 fold enrichment (6-mer frequency, TF over GST control)
TATGAT	1.21 fold enrichment (6-mer frequency, TF over GST control)	1.18 fold enrichment (6-mer frequency, TF over GST control)	1.22 fold enrichment (6-mer frequency, TF over GST control)	1.2 fold enrichment (6-mer frequency, TF over GST control)	1.24 fold enrichment (6-mer frequency, TF over GST control)	1.27 fold enrichment (6-mer frequency, TF over GST control)	1.18 fold enrichment (6-mer frequency, TF over GST control)	1.23 fold enrichment (6-mer frequency, TF over GST control)	1.23 fold enrichment (6-mer frequency, TF over GST control)
